Measurements taken from PubChem BioAssay (NCI).
Compounds without any hit were thinned out: in the full panel of roughly 79,000, 15% have a hit. The source made the active and inactive calls. No stated cut-off is given here; in the data, active means growth inhibition above about 70%; inactive means the rest.

Columns and labels:
[1] = NCI Yeast Anticancer Drug Screen. Data for the wt1 strain (AID 149);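 further: 0% = growth of vehicle-treated wt1 cultures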; conditions: S. cerevisiae wt1 strain (SPY 50644) growth inhibition, active compounds read high
How it was run: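 Growth inhibition read against vehicle controls after compound exposure of the wt1 yeast strain.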

[2] = NCI Yeast Anticancer Drug Screen. Data for the rad50EPP+ strain (AID 151);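 further: 0% = growth of vehicle-treated control cultures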; conditions: S. cerevisiae rad50 mutant strain, active compounds read high
How it was run: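 Genetically defined yeast (rad50EPP+, DNA damage repair alteration) is grown with compound, and inhibition of growth is expressed relative to vehicle-treated controls.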

[3] = NCI Yeast Anticancer Drug Screen. Data for the mgt1 strain (AID 153); conditions: S. cerevisiae mgt1 mutant growth inhibition, active compounds read high
How it was run: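 In the mgt1 strain, test compounds were added and growth inhibition was determined relative to vehicle-treated controls.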

[4] = NCI Yeast Anticancer Drug Screen. Data for the rad50 strain (AID 155);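 further: 0% = growth of vehicle-only cultures of the same strain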; conditions: S. cerevisiae rad50 strain growth inhibition, active compounds read high
How it was run: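 Readout: growth inhibition relative to vehicle-treated cultures. Compound exposure was carried out in a genetically defined yeast strain deficient in DNA damage repair.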

[5] = NCI Yeast Anticancer Drug Screen. Data for the mec2-1 strain (AID 157); conditions: S. cerevisiae mec2-1 strain, active compounds read high
How it was run: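 Each compound was tested on mec2-1 yeast, a strain altered in DNA damage repair or cell cycle control. Growth inhibition is reported relative to vehicle.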

[6] = NCI Yeast Anticancer Drug Screen. Data for the rad14 strain (AID 159);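 further: 0% = growth of vehicle-treated control cultures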; conditions: S. cerevisiae rad14 strain growth inhibition, active compounds read high
How it was run: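 Growth inhibition vs vehicle controls; genetically altered yeast strain (DNA damage repair defect) treated with test compounds.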

[7] = NCI Yeast Anticancer Drug Screen. Data for the sgs1 mgt1 strain (AID 161);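 further: 0% = growth of cultures given vehicle only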; conditions: S. cerevisiae sgs1 mgt1 strain, active compounds read high
How it was run: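 Read-out: growth inhibition vs vehicle controls. Cells: mutant yeast strain deficient in DNA damage repair.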

[8] = NCI Yeast Anticancer Drug Screen. Data for the CLN2oe strain (AID 163);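 further: 0% = growth of vehicle-only control cultures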; conditions: S. cerevisiae CLN2oe strain, active compounds read high
How it was run: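 First, the altered yeast strain was treated with each compound; second, its growth was measured; finally, inhibition was derived by comparison with vehicle controls.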

[9] = NCI Yeast Anticancer Drug Screen. Data for the cln2 rad14 strain (AID 165);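 further: 0% = growth equal to vehicle treated cultures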; conditions: S. cerevisiae cln2 rad14 strain, active compounds read high
How it was run: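 Test compounds were added to cln2 rad14 yeast cultures; inhibition of growth was then determined by comparison with vehicle treatment.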

[10] = NCI Yeast Anticancer Drug Screen. Data for the bub3 strain (AID 167); conditions: S. cerevisiae bub3 mutant strain, active compounds read high
How it was run: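 Readout: yeast growth inhibition, expressed relative to vehicle-only wells. The test organism is a mutant strain from a panel with lesions in DNA repair or checkpoint genes.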

[11] = NCI Yeast Anticancer Drug Screen. Data for the mlh1 strain (AID 171);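 further: 0% = growth of vehicle-treated control cultures of the same strain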; conditions: S. cerevisiae mlh1 strain growth inhibition, active compounds read high
How it was run: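 Inhibition values reflect reduced yeast growth in the presence of compound, referenced to vehicle controls, using a strain chosen for its alteration in DNA repair or cell cycle control.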

[12] = NCI Yeast Anticancer Drug Screen. Data for the sgs1 strain (AID 173);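 further: 0% = growth of vehicle-only control cultures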; conditions: S. cerevisiae sgs1 mutant, active compounds read high
How it was run: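 Vehicle-treated cultures served as reference for growth inhibition of a yeast strain altered in DNA damage repair or cell cycle control after compound exposure.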

[13] = NCI Yeast Anticancer Drug Screen. Data for the mlh1 rad18 strain (AID 175); conditions: S. cerevisiae mlh1 rad18 strain growth inhibition, active compounds read high
How it was run: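 Inhibition values reflect reduced growth of mutant yeast versus vehicle-treated controls following compound exposure; the mutations affect DNA damage repair.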

[14] = NCI Yeast Anticancer Drug Screen. Data for the rad18 strain (AID 177); conditions: S. cerevisiae rad18 mutant growth inhibition, active compounds read high
How it was run: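 Steps: expose repair-mutant yeast to compound; measure growth; express as inhibition relative to vehicle control.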

[15] = NCI Yeast Anticancer Drug Screen. Data for the wt2 strain (AID 169);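 further: 0% = growth of vehicle-treated yeast cultures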; conditions: S. cerevisiae wt2 strain growth inhibition, active compounds read high
How it was run: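 The panel's yeast strains carry defined changes in DNA repair or cell cycle genes. Each strain is grown with compound, and growth loss is scored relative to vehicle.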

[16] = at 5.0 µM (retest, dose inferred, filed as 0.5)
[17] = at 50.0 µM (retest, dose inferred, filed as 5.0)

Measured: growth inhibition

CC[N+]1(C)CCC(O)(/C=C/c2ccc(Cl)c(Cl)c2)C(C(=O)/C=C/c2ccc(Cl)c(Cl)c2)C1 (stereo not drawn)
inactive: [1]; at 1.2 µM -29% | [1]; at 3.7 µM 30% | [2]; at 1.2 µM 12% | [3]; at 1.2 µM 7% | [4]; at 1.2 µM 7% | [4]; at 3.7 µM 52% | [5]; at 1.2 µM 36% | [6]; at 1.2 µM 6% | [6]; at 3.7 µM 39% | [8]; at 1.2 µM -8% | [8]; at 3.7 µM 15% | [9]; [16] 46% | [10]; at 1.2 µM 0% | [10]; at 3.7 µM 20% | [11]; at 1.2 µM 6% | [11]; at 3.7 µM 45% | [12]; at 1.2 µM 15% | [14]; at 1.2 µM 29%
active: [1]; at 11.0 µM 99% | [1]; at 33.0 µM 99% | [1]; at 100.0 µM 98% | [2]; at 3.7 µM 85% | [2]; at 11.0 µM 99% | [2]; at 33.0 µM 99% | [2]; at 100.0 µM 99% | [3]; at 3.7 µM 72% | [3]; at 11.0 µM 99% | [3]; at 33.0 µM 99% | [3]; at 100.0 µM 99% | [4]; [16] 85% | [4]; at 11.0 µM 99% | [4]; at 33.0 µM 99% | [4]; [17] 98% | [4]; at 50.0 µM 99.5% | [4]; at 100.0 µM 98% | [5]; at 3.7 µM 88% | [5]; [16] 86% | [5]; at 11.0 µM 99% | [5]; at 33.0 µM 99% | [5]; [17] 99% | [5]; at 50.0 µM 99.3% | [5]; at 100.0 µM 99% | [6]; at 11.0 µM 99% | [6]; at 33.0 µM 99% | [6]; at 100.0 µM 99% | [7]; [16] 88% | [7]; [17] 98% | [7]; at 50.0 µM 99.5% | [8]; at 11.0 µM 99% | [8]; at 33.0 µM 98% | [8]; at 100.0 µM 99% | [9]; [17] 99% | [9]; at 50.0 µM 99% | [10]; [16] 90% | [10]; at 11.0 µM 98% | [10]; at 33.0 µM 99% | [10]; [17] 99% | [10]; at 50.0 µM 99.1% | [10]; at 100.0 µM 96% | [11]; at 11.0 µM 99% | [11]; at 33.0 µM 99% | [11]; at 100.0 µM 99% | [12]; at 3.7 µM 71% | [12]; at 11.0 µM 99% | [12]; at 33.0 µM 99% | [12]; at 100.0 µM 98% | [13]; [16] 82% | [13]; [17] 99% | [13]; at 50.0 µM 99.2% | [14]; at 3.7 µM 77% | [14]; at 11.0 µM 99% | [14]; at 33.0 µM 99% | [14]; at 100.0 µM 99%

CCCCCCCCCCCCCCCCOCC(Cl)COP(=O)(O)OP(=O)(O)OCC1OC(n2cnc3c(N)ncnc32)C(O)C1O (stereo not drawn)
inactive: [1]; at 1.2 µM 21% | [1]; at 3.7 µM 35% | [1]; at 11.0 µM 46% | [1]; at 33.0 µM 54% | [1]; at 100.0 µM 51% | [2]; at 1.2 µM 20% | [2]; at 3.7 µM 24% | [2]; at 11.0 µM 43% | [2]; at 33.0 µM 67% | [3]; at 1.2 µM 15% | [3]; at 3.7 µM 14% | [3]; at 11.0 µM 55% | [3]; at 33.0 µM 68% | [4]; at 1.2 µM 14% | [4]; at 3.7 µM 28% | [4]; [16] 49% | [4]; at 50.0 µM 54.4% | [5]; at 1.2 µM 14% | [5]; at 3.7 µM 6% | [5]; [16] 36% | [5]; at 11.0 µM 19% | [5]; at 33.0 µM 11% | [5]; at 50.0 µM 33.4% | [5]; at 100.0 µM 47% | [6]; at 1.2 µM 10% | [6]; at 3.7 µM 6% | [6]; at 11.0 µM 29% | [6]; at 33.0 µM 35% | [6]; at 100.0 µM 46% | [8]; at 1.2 µM 2% | [8]; at 3.7 µM 2% | [8]; at 11.0 µM -4% | [8]; at 33.0 µM 24% | [8]; at 100.0 µM 31% | [10]; at 1.2 µM -12% | [10]; at 3.7 µM -25% | [10]; [16] 10% | [10]; at 11.0 µM -8% | [10]; at 33.0 µM 9% | [10]; at 50.0 µM 28.2% | [10]; at 100.0 µM 39% | [15]; at 1.2 µM -2% | [15]; at 3.7 µM -3% | [15]; at 11.0 µM 11% | [15]; at 33.0 µM 19% | [15]; at 100.0 µM 57% | [11]; at 1.2 µM 10% | [11]; at 3.7 µM -1% | [11]; at 11.0 µM 53% | [11]; at 33.0 µM 63% | [12]; at 1.2 µM 40% | [12]; at 3.7 µM 64% | [13]; [16] 36% | [13]; at 50.0 µM 48%
active: [2]; at 100.0 µM 97% | [3]; at 100.0 µM 85% | [4]; at 11.0 µM 75% | [4]; at 33.0 µM 86% | [4]; [17] 93% | [4]; at 100.0 µM 86% | [5]; [17] 73% | [7]; [16] 74% | [7]; [17] 96% | [7]; at 50.0 µM 88.4% | [10]; [17] 73% | [11]; at 100.0 µM 78% | [12]; at 11.0 µM 93% | [12]; at 33.0 µM 95% | [12]; at 100.0 µM 92% | [13]; [17] 92%

CC(C)OC(CCC#N)c1ccc(Cl)cc1 (stereo not drawn)
inactive: [1]; at 1.2 µM -35% | [1]; at 3.7 µM -28% | [1]; at 11.0 µM -24% | [1]; at 33.0 µM -13% | [1]; at 100.0 µM 4% | [2]; at 1.2 µM -6% | [2]; at 3.7 µM 1% | [2]; at 11.0 µM 2% | [2]; at 33.0 µM 5% | [2]; at 100.0 µM 20% | [3]; at 1.2 µM -46% | [3]; at 3.7 µM -44% | [3]; at 11.0 µM -41% | [3]; at 33.0 µM -17% | [3]; at 100.0 µM 7% | [4]; at 1.2 µM -22% | [4]; at 3.7 µM -25% | [4]; [16] 62% | [4]; at 11.0 µM -26% | [4]; at 33.0 µM -6% | [4]; at 50.0 µM 3.4% | [4]; at 100.0 µM 24% | [5]; at 1.2 µM -29% | [5]; at 3.7 µM -28% | [5]; [16] 55% | [5]; at 11.0 µM -18% | [5]; at 33.0 µM -2% | [5]; at 50.0 µM 7.95%
active: [4]; [17] 99% | [5]; [17] 99%
